Reference: the supplement of paper PMC6555819

test system: FXR:RXRa (NR concentration 270 nM, RXRa partner concentration 90 nM); test: PBM binding z-score (relative to random genomic background probes); higher = stronger binding; sequences stand for … in GC…GCGATTGACAGCGTAGAATGAAGG
Method in brief: (§1)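 Random background probes are the reference for binding z-scores. These scores derive from regression-normalized fluorescence on custom Agilent 4×180K protein-binding microarrays incubated 1 h with ligand-free nuclear receptor dimers. Binding was detected with antibodies against each partner (one per run).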

Sequence	PBM binding z-score
CCTTACGGGACACTGACAGGTTATAGCATTTGGA	-0.0808
AGAACGAGGGCAATGAGTTGAGAGCACGGGTGGC	0.342
CCTGCTAGGTCAATGGTCGGCTAAAGCAGCTCGC	2.91
CCGACTGGGGCTAAGGTTACCATACTCAGTACGA	0.144
CTTCCAAGGTCAATGCTAGGTCAGTGAAAGCATT	6.83
CATACTGGGCCAAAGGTCATTGATTCCAATGCTC	5.32
AGAACGAGGGCACGCTGAGTTGCTAGCAGAGTAG	0.473
CCTCGGAGGACCACAGGAGGTCAGAGCTGCCAGA	0.729
AGTCAAAGTTCAGGACGAGGTTACGTAAAGCACG	4.83
TCTAGTTGGTCACGGACGTCACACACGACGGGTA	0.24
TAGCCTAGGTCATTGCGCCAGTATAGTACGCATC	4.86
TCTTTTAGATCAAGCAGGTTAAGAAAGCCTGAGT	0.715
CATACAGGGTCAGCTAGGCCACAGTAGGGACGGC	4.61
GCTAGTTGGTCAGTAAAAGGTCACACGCCGGTCG	3.48
ACAGACAAGTGAGTGAAGGTAACTCAGCTGGACG	-0.054
CCTACTGGGCCATTCAGAGGTCTTTGATCATATG	-0.281
CCGACTGGGGTAGAAAGGTTACCATACCATCCGG	0.17
CCGACTGGGGCATAAGGTTAGCATAAGCCAGCCC	-0.404
CGTCAAAGTTCCACTAAGGTAACGTAAAGCACGC	0.0989
CCGACTGGGGCAGATAGGTTACCATACCATCCGG	-0.431

Sequence	PBM binding z-score
CATACAGGGTCAGCTAGGCGAGAGTAGGGACGGC	4.5
GGAACGAGGGCAAGTTGATCGCAGAGTTTGATGG	0.747
ACAGACAGGTGATGAAGCTAACTCAGGCTATCAT	-0.132
GCATATAGGTAATACAAGGTAAAAGTCCGATTGT	1.02
TCTGGGAGGACACGAAAGGTCAGAGCTCGACATC	3.35
CCGACTGGGGCAAAGTTACCATAACGCACAGCCA	-0.19
AGAATGAGGTTAAGATGAGGGAAACAGAATACAT	2.41
ATATGTAGATTATCGGGTCATTCAGTTTGCGCAT	2.14
TCATATTGGTAAAGGTGAAAGTCGAACGATATGA	0.751
TCTCGGAGCACACGAAGGTCAGAGCTTTCCAGAG	0.286
CAAACTAGGTCAAGAGATCAAAGTCCGCTTCCCG	3.4
ATCGAAAGGTCGAGGGTGAGTATACCCACCCGAA	4.29
CAGCCTAGGTCAGGGCCAGTATTGGAGGAACGTT	1.65
ATCGAAAGGTCGAAGGTGAGTGTACCCACCCGAA	4.5
CGAACTAGGTTAAGGACAGTGAATCTCCGCACGC	0.447
TCATATAGGTAATACAGGTGAAAGCCGGCATCTA	0.854
CCTGCTAGGTCATCGTCAGCTAATCTACAGTATG	3.85
TCTTGGAGATCAACAGGAGGTTAAGAAAGATCGA	0.373
GCGACTGGGGCAAAGCAGGTTACCATAAGGTTGG	1.14
TAGCCTAGGTCATGGACCAGTATACCACGCGAAC	4.39

test system: LXRa:RXRa (NR concentration 270 nM, RXRa partner concentration 90 nM); test: as above
Method in brief: as §1

Sequence	PBM binding z-score
CCTTACGGGACACTGACAGGTTATAGCATTTGGA	-0.0885
AGAACGAGGGCAATGAGTTGAGAGCACGGGTGGC	-0.0458
CCTGCTAGGTCAATGGTCGGCTAAAGCAGCTCGC	2.29
CCGACTGGGGCTAAGGTTACCATACTCAGTACGA	0.0677
CTTCCAAGGTCAATGCTAGGTCAGTGAAAGCATT	5.58
CATACTGGGCCAAAGGTCATTGATTCCAATGCTC	5.39
AGAACGAGGGCACGCTGAGTTGCTAGCAGAGTAG	0.348
CCTCGGAGGACCACAGGAGGTCAGAGCTGCCAGA	1.79
AGTCAAAGTTCAGGACGAGGTTACGTAAAGCACG	4.65
TCTAGTTGGTCACGGACGTCACACACGACGGGTA	0.203
TAGCCTAGGTCATTGCGCCAGTATAGTACGCATC	3.69
TCTTTTAGATCAAGCAGGTTAAGAAAGCCTGAGT	0.67
CATACAGGGTCAGCTAGGCCACAGTAGGGACGGC	3.07
GCTAGTTGGTCAGTAAAAGGTCACACGCCGGTCG	4.98
ACAGACAAGTGAGTGAAGGTAACTCAGCTGGACG	-0.258
CCTACTGGGCCATTCAGAGGTCTTTGATCATATG	-0.261
CCGACTGGGGTAGAAAGGTTACCATACCATCCGG	0.786
CCGACTGGGGCATAAGGTTAGCATAAGCCAGCCC	-0.371
CGTCAAAGTTCCACTAAGGTAACGTAAAGCACGC	-0.0438
CCGACTGGGGCAGATAGGTTACCATACCATCCGG	-0.25

Sequence	PBM binding z-score
CATACAGGGTCAGCTAGGCGAGAGTAGGGACGGC	2.84
GGAACGAGGGCAAGTTGATCGCAGAGTTTGATGG	0.257
ACAGACAGGTGATGAAGCTAACTCAGGCTATCAT	-0.408
GCATATAGGTAATACAAGGTAAAAGTCCGATTGT	0.511
TCTGGGAGGACACGAAAGGTCAGAGCTCGACATC	4.18
CCGACTGGGGCAAAGTTACCATAACGCACAGCCA	-0.516
AGAATGAGGTTAAGATGAGGGAAACAGAATACAT	2.35
ATATGTAGATTATCGGGTCATTCAGTTTGCGCAT	2.5
TCATATTGGTAAAGGTGAAAGTCGAACGATATGA	1.1
TCTCGGAGCACACGAAGGTCAGAGCTTTCCAGAG	0.742
CAAACTAGGTCAAGAGATCAAAGTCCGCTTCCCG	2.88
ATCGAAAGGTCGAGGGTGAGTATACCCACCCGAA	3.45
CAGCCTAGGTCAGGGCCAGTATTGGAGGAACGTT	0.996
ATCGAAAGGTCGAAGGTGAGTGTACCCACCCGAA	3.39
CGAACTAGGTTAAGGACAGTGAATCTCCGCACGC	0.377
TCATATAGGTAATACAGGTGAAAGCCGGCATCTA	1.36
CCTGCTAGGTCATCGTCAGCTAATCTACAGTATG	2.89
TCTTGGAGATCAACAGGAGGTTAAGAAAGATCGA	1.25
GCGACTGGGGCAAAGCAGGTTACCATAAGGTTGG	0.088
TAGCCTAGGTCATGGACCAGTATACCACGCGAAC	3.44
